Reference: PubChem BioAssay (EPA / NIEHS)
The source made the active and inactive calls. Rule for the calls: active = hit-call score of the fitted dose curve at least 0.9, where 1 is the maximum; inactive = score below 0.9.

Assay: ATG_M_19_CIS: Attagene CIS-FACTORIAL HepG2 Assay for M19 Transcription Factor (Internal Marker) (AID 2282939)
Conditions: HepG2 Attagene CIS-FACTORIAL M19 internal marker reporter; actives raise or lower the signal
Experimental: ATG_CIS is a cell-based, multiplexed-readout assay that uses HepG2, a human liver cell line, with measurements taken at 24 hours after chemical dosing in a 24-well plate.ATG_M_19_CIS is one of 52 assay component(s) measured or calculated from the ATG_CIS assay. It is designed to make measurements of mRNA induction, a form of inducible reporter, as detected with fluorescence intensity signals by Reverse transcription polymerase chain reaction (RT-PCR) and Capillary electrophoresis technology.Data from the assay component ATG_M_19_CIS was analyzed into 1 assay endpoint. This assay endpoint, ATG_M_19_CIS, was analyzed with bidirectional fitting relative to DMSO as the negative control and baseline of activity. Using a type of inducible reporter, measures of mRNA for gain or loss-of-signal activity can be used to understand the background control at the transcription factor-level as they relate to the gene . Furthermore, this assay endpoint can be referred to as a secondary readout, because this assay has produced multiple assay endpoints where this one serves a background control function. To generalize the intended target to other relatable targets, this assay endpoint is annotated to the background measurement intended target family, where the subfamily is internal marker.
Human liver HepG2 cells are transiently transfected with multiple reporter transcription units (MRTUs) in 6-well plates using FuGene 6 reagent (Roche; 3 ml FuGene/1 mg DNA). The MRTU constructs are regulated by a cis-regulating element (promoter). […] A major difference between the CIS and TRANS system is that in CIS activities of endogenous TFs are measured, whereas the TRANS assay evaluates changes in activities of exogenous, chimeric NR-Gal4 proteins. […] At the end of 24 hour incubation, total RNA was isolated using TriZol reagent (Invitrogen). The isolated RNA is then reverse-transcribed using oligo(dT) primer and Mo-MLV reverse transcriptase (Invitrogen) with DNAse I (Ambion) treatment for 30 min. The one-tenth of the produced cDNA was amplified by PCR using Taq DNA polymerase (Invitrogen) and two reporter sequence-specific primers. The PCR products were fluorescently labeled by primer extension with 6-arboxyfluorescein (6-FAM) 5'-labeled reporter sequence-specific primer (2 min at 95 C, 20 s at 68 C and 10 min at 72 C) and these products were digested with 5U of HpaI (New England Biolabs) for 2h at 37 C. The fragments were purified using Qiaquick PCR columns (Qiagen), analyzed on an ABI 3130xL genetic analyzer (Applied Biosystems) with peak positions identified by using a set of X-rhodamine (ROX)-labeled MapMarker1000 molecular weight standards (BioVentures). The raw capillary electrophoresis data was processed using Attagraph software (Attagene).

outcome, inactive:
CC(C)(N=C=O)c1cccc(C(C)(C)N=C=O)c1
CCCC(C)=O
CC(=O)Nc1ccc(C(=O)CCl)cc1
CC(C)=CCCC(C)CCOC=O (stereo not given)
CCc1cc(C(C)(C)C)c(O)c(C(C)(C)C)c1
c1ccc(Oc2ccccc2)cc1
CC(=O)CC(=O)Nc1ccc(C)cc1C
CCCCCCC(C)Nc1ccc(Nc2ccccc2)cc1 (stereo not given)
O=Cc1ccccc1S(=O)(=O)O
C=C(C)[C@H]1CC=C(C)C(=O)C1
CCN(CCN)c1cccc(C)c1
CCO/C=C1\N=C(c2ccccc2)OC1=O
Oc1c(Cl)cc(Cl)c(Cl)c1Cc1c(O)c(Cl)cc(Cl)c1Cl
CCOC(=O)COC(=O)c1cc(Oc2ccc(C(F)(F)F)cc2Cl)ccc1[N+](=O)[O-]
CC1=C(Br)C(=O)C(Br)=C/C1=C(/c1ccccc1S(=O)(=O)O)c1cc(Br)c(O)c(Br)c1C
Cc1occc(=O)c1OC(=O)C(C)C
C=Cc1ccc(C(C)(C)C)cc1
CCOc1ccc(NC(=O)CC(C)O)cc1 (stereo not given)
O=c1c(O)c(-c2ccc(O)cc2)oc2cc(O)cc(O)c12
CC(C)(C)C1=CC(=O)C(C(C)(C)C)=CC1=O
IC(I)I
O=CCc1ccccc1
CCCCCCCCCCCC(=O)OCC(O)CO (stereo not given)
CCCCCC(C)=O
c1ccc(CCc2ccccc2)cc1
COC(=O)c1ccc([N+](=O)[O-])cc1
CCCC(=O)C(CC)Sc1ccoc1C (stereo not given)
Nc1ccc2cc(S(=O)(=O)O)cc(O)c2c1N=Nc1ccccc1C(F)(F)F
CC(C=O)Cc1ccc(C(C)(C)C)cc1 (stereo not given)
COc1ccc(N)c([N+](=O)[O-])c1
C=C(C)C1CC=C(C)C(=O)C1 (stereo not given)
Brc1ccc(Br)c(Br)c1
CCOC(=O)C(C#N)=C(c1ccccc1)c1ccccc1
Cc1c(C2(c3cc(Br)c(O)c(Br)c3C)OS(=O)(=O)c3ccccc32)cc(Br)c(O)c1Br
Cc1c(OCC(F)(F)F)ccnc1CS(=O)c1nc2ccccc2[nH]1 (stereo not given)
CC(C)NCC(O)COc1ccc(CC(N)=O)cc1 (stereo not given)
CN(C)C(=O)Nc1ccc(Oc2ccc(Cl)cc2)cc1
CCc1ccc(O)c(OC)c1
CC1(C)CCC[C@]2(C)[C@H]3CCO[C@]3(C)CC[C@@H]12
COc1ccccc1N=Nc1c(S(=O)(=O)O)cc2cc(S(=O)(=O)O)cc(NC(C)=O)c2c1O
